CYP2C9 activ = CYP2C9 (human) activation; recombinant CYP2C9, luciferin-H conversion, luminescence; hits give high values; factor 1 = untreated enzyme, 0 = blocked; AID 1024; 96,000 tested, 1.4% active; activation factor at 5 µM; P11712;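 active means activation factor of 2 or more for CYP2C9 at a 5 µM dose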
CYP2C19 inh = inhibitors of human CYP2C19; AID 778; P33261; 96,000 tested, 21% active; inhibition, % at 5 µM; CYP2C19 Supersomes, luciferin-H EGE luminescence, 30 min;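 active means CYP2C19 inhibition above a set limit at 5 µM in the primary screen, cut at about 50% in these data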
CD11b adhes enh = increases human CD11b/CD18 adhesion to fibrinogen. P05107+P11215. K562 CD11b/CD18 adhesion to fibrinogen, ATPlite luminescence. activation, % at 10 µM. 93,000 tested, 0.07% active. AID 1499;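 active means 10 µM primary screen giving 50% or more activity, confirmed by 40% or more on retest at that dose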
CYP2C19 activ = cytochrome P450 2C19 (human) activation; activation factor at 5 µM; recombinant CYP2C19, luciferin-H EGE luminescence; hits give high values; 0 = fully inhibited enzyme, 1 = untreated enzyme; 96,000 tested, under 10 active; P33261; AID 1025;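 active means activation factor of at least 2 at 5 µM in the primary screen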
CYP2C9 inh = human CYP2C9 inhibition; 96,000 tested, 20% active; inhibition, % at 5 µM; AID 777; CYP2C9 Supersomes, luciferin-H conversion, luminescence;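 active means blocking of liver enzyme CYP2C9 beyond about 50% at 5 µM, limit read from the data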
Mac1 fbg inh = CD11b/CD18-fibrinogen binding inhibition | 93,000 tested, 0.54% active | inhibition, % at 10 µM | P05107+P11215 | K562 CD11b/CD18 adhesion to fibrinogen, ATPlite luminescence; Mn2+ added to activate the integrin;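 active means primary inhibition of 50% or more at 10 µM, then 40% or more on retest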
Hits are given with their value; - = inactive; . = no result shown. In the library only some 28% were active in any assay of this set; here they are far more common.

SMILES	CYP2C9 activ	CYP2C19 inh	CD11b adhes enh	CYP2C19 activ	CYP2C9 inh	Mac1 fbg inh
Cc1ccc(S(=O)(=O)NCC(=O)N2CCCCC2)cc1	-	-	-	-	-	-
COc1cc(OC)cc(C(=O)N[C@H](C(=O)OCC(=O)Nc2ccc(C(C)C)cc2)C(C)C)c1	.	.	-	.	.	-
O=C(CN1CCN(S(=O)(=O)c2ccccc2)CC1)Nc1ccccc1C(=O)c1ccccc1	.	.	-	.	.	-
CC1(c2ccccc2)NC(=O)N(CC(=O)Nc2cccc(C#N)c2)C1=O (centres undefined)	-	-	-	-	73	-
CCOC(=O)NCc1cc(-c2nn(C)c(=O)c3ccccc23)ccc1C	-	68.6	-	-	78.3	-
COc1ccc(-c2nc3cnccn3c2Nc2ccc(C)cc2)cc1	-	75.4	-	-	79.6	-
COc1ccccc1NC(=O)CCC(=O)O	-	-	-	-	56	-
COc1cc(OC)cc(C(=O)NCCN2CCOCC2)c1	-	-	-	-	-	-
COc1ccc(C(=O)NCC(=O)OCC(=O)Nc2cc(OC)ccc2OC)cc1	-	70.6	-	-	-	-
O=C(O)CCCC(=O)N1CC(=O)Nc2ccccc21	-	-	-	-	-	-
O=C(NC1CCCC1)c1sc(=S)n2c1[nH]c(=O)c1ccccc12	-	-	-	-	93	95
COC(=O)COc1ccc(S(=O)(=O)NCc2ccncc2)cc1	-	99.1	-	-	69.9	79.8
O=S(=O)(N/N=C/c1cn(Cc2ccccc2)c2ccccc12)c1ccccc1	-	-	-	-	87.1	-
COC(=O)c1nn(-c2ccc(Cl)cc2)c(=O)cc1Sc1ccccn1	-	-	-	-	-	-
COc1ccccc1CC(=O)N1CCN(c2cccc(C(F)(F)F)c2)CC1	2	72	-	-	-	-
O=C1C(NS(=O)(=O)c2ccc(Cl)cc2)=C(N2CCCCC2)C(=O)c2ccccc21	.	.	-	.	.	-
N#CCCN1CCN(C(CNS(=O)(=O)c2ccc(Cl)cc2)c2ccccc2)CC1 (centres undefined)	-	89.6	-	-	-	-
COc1ccc(C2Nc3ccccc3C(=O)N2Cc2ccco2)cc1COc1ccc([N+](=O)[O-])cc1 (centres undefined)	-	-	-	-	96	-
CCOC(=O)C1CCCN(C(=O)c2cc3c(C)nc4ccccc4c3o2)C1 (centres undefined)	-	-	.	-	-	.
CCOC(=O)c1cc(NC(=O)N(CC)CC)c(C)nc1C	-	-	-	-	-	-
Cc1cc(C)cc(NC(=S)N2CCN(c3ncccn3)CC2)c1	.	.	-	.	.	-
O=C1CC(c2ccco2)CC(O)=C1C=Nc1ccc(Br)cc1 (centres undefined)	-	-	-	-	-	-
Cc1cc(C)cc(N2C(=O)CC(n3ccnc3)C2=O)c1 (centres undefined)	-	-	-	-	-	-
O=C(CSc1nnnn1-c1ccccc1)Nc1nsc(-c2ccc(Cl)cc2)n1	2.8	75	-	-	-	-
COc1cc(NC(=O)COC(C)=O)c(C)cc1[N+](=O)[O-]	.	.	-	.	.	-
SMILES	CYP2C9 activ	CYP2C19 inh	CD11b adhes enh	CYP2C19 activ	CYP2C9 inh	Mac1 fbg inh
Cc1cc(NC(=O)c2ccccc2F)n(-c2nc3ccccc3[nH]2)n1	-	-	-	-	-	-
COc1ccc(-c2nc(-c3ccncc3)no2)cc1OC	-	88	-	-	60	-
CSCCC(CO)NC(=O)OCc1ccccc1 (centres undefined)	-	-	-	-	-	-
Cc1ccc(CNC(=O)CSc2ncccn2)cc1	-	77	-	-	-	-
COc1ccc(S(=O)(=O)N2CCCC(C(=O)NCc3ccncc3)C2)cc1Cl (centres undefined)	-	100	-	-	98	-
Cc1ccc(CNC(=O)c2ccc(Br)o2)cc1	-	-	-	-	-	-
CN(C)S(=O)(=O)NC(c1ccccc1)c1ccccc1	-	83	-	-	60	-
COc1ccc(NC(=O)CN(c2ccc([N+](=O)[O-])cc2)S(=O)(=O)c2ccccc2)c(OC)c1	.	.	-	.	.	-
COc1ccccc1C(=O)Nc1ccc(N2CCCCC2)cc1	3.8	-	-	-	-	-
COc1cccc(-c2nc(CS(=O)(=O)CC(=O)N3CCc4ccccc43)c(C)o2)c1	-	-	-	-	-	-
